# Compound activity deposited in PubChem by National Center for Advancing Translational Sciences (NCATS).
# D3 ag: activates the human D3 dopamine receptor; P35462; D3R DiscoveRx beta-arrestin cells, luminescence, 90 min; max activation, %; hit rate 0.58% among 410,000; in the data active means max activation above about 30%
# Target sequence (P35462 whole entry, looked up): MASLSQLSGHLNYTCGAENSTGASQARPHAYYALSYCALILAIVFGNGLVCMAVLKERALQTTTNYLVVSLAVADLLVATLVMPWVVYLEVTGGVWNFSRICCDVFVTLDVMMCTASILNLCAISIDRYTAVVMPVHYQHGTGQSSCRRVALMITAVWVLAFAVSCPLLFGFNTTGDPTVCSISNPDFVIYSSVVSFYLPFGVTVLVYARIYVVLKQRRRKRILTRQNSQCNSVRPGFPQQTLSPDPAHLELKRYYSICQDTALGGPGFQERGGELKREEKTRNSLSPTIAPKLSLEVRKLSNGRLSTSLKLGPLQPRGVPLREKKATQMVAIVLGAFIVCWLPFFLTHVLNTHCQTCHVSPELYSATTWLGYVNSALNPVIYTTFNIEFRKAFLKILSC
#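 Agonist-mode cell screen: cells plated at 1500/well and incubated overnight at 37 °C, then exposed to library compounds for 90 min at 37 °C. Detection reagent was added for 30–60 min at room temperature, and luminescence was read.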
# TGFb inhibitor: inhibitors of TGF-b signaling; Potency, µM (doses to about 46.1 µM), most hits filed as inhibitors; hit rate 1.2% among 410,000; HepG2 CAGA-GFP TGF-b/SMAD3 reporter, GFP fluorescence, 18 h; TGF-beta stimulated, 500 pg/mL final; further: nearly all actives have a fitted effect of over 65% in size
#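 Inhibition of TGF-beta-driven CAGA-GFP reporter expression in HEPG2 cells is measured by cellular GFP fluorescence after 18 h stimulation with 500 pg/mL recombinant TGF-beta in 1% FBS medium at 37 degrees C.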
# ATXN viability: cell viability loss in ATXN counter-screen. hit rate 0.49% among 400,000. Potency, µM (top dose mostly 56.7 µM), usual class: cytotoxic. S2 cells (HEK-293 line with an ATXN2-luciferase reporter) viability, CellTiter-Fluor protease fluorescence, 24 h; further: nearly all actives have a fitted effect of over 40% in size
# HepG2 viability: counter-screen for TGF-b inhibitors: cytotoxicity in HepG2 cells | HepG2 CAGA-GFP viability, ATP luminescence, 18 h | Potency, µM (titrated, usually from 46.1 µM), hits mostly cytotoxic | hit rate 0.76% among 410,000 | AID 588856
#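 CellTiter-Glo luminescence gave cytotoxicity after 18 hours at 37 degrees C. The cells were HepG2 CAGA-GFP in 1% FBS DMEM, stimulated with 500 pg/mL TGF-beta after compound addition. %Activity was normalised to no-cell wells (complete cell-killing) and DMSO (no toxicity), and curves were fitted and classified.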
# ATXN2 expr inh: ATXN2 expression inhibition. HEK-293 ATXN2-luciferase reporter, luminescence, 24 h. Potency, µM (titrated, usually from 57 µM), most hits filed as inhibitors. hit rate 0.72% among 360,000; further: nearly all actives have a fitted effect of over 55% in size
#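 qHTS (up to 57 uM final) was run with 24 h compound exposure of reporter cells at 37 °C. Each well was multiplexed: SteadyGlo luminescence measured ATXN2-luciferase expression after a fluorogenic Gly-Phe-AFC viability readout (25 uM final).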
# D3 antag: antagonists of human D3 dopamine receptor; P35462; D3R cells, DiscoveRx beta-arrestin luminescence, antagonist mode; stronger effect = lower value; max response, negative = inhibition, %; hit rate 2.5% among 360,000; in the data active means max response below about -50%; inconclusive means no clear call, values can overlap the other calls
#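 Cells expressing the human receptor were seeded at 1500 cells/well, incubated overnight at 37 degrees C in 5% CO2, then exposed to library compounds with dopamine controls for 90 minutes at 37 degrees C before luminescent detection.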
# A number is an active result; 0 = inactive; ? = inconclusive; - = not tested or not shown; ! = not active in a repeat. The list is not random: actives were taken first. Their share in the collection is about 4.8%. Unless noted, the call rests on the fitted dose curve; in most records, active means well fitted curve in the direction sought with a large enough effect; inconclusive means small, poorly fitted or top-dose-only effect, or another doubt; inactive means no such curve, though single readings can be large; an effect the other way counts as inactive or inconclusive.
SMILES,D3 ag,TGFb inhibitor,ATXN viability,HepG2 viability,ATXN2 expr inh,D3 antag
CN(C(=O)c1cccc(NC(=O)Cc2cccc([N+](=O)[O-])c2)c1)C1CCCC1,0,?,0,0,0,-75
CCn1cc(CN2CCOc3ccc(C(O)C4CCCCC4)cc3C2)c(C)n1 (stereo unspecified),-,-,0,-,-,-
CC(C)(C)OC(=O)C[C@@H]1C/C=C\C[C@H](CC(=O)N(CCO)Cc2ccccc2)C(=O)NC[C@@H](c2ccccc2)OC1=O,0,0,0,0,0,-95.5
O=C(O)CSc1cc(NS(=O)(=O)c2ccc(Cl)cc2)c2ccccc2c1O,0,?,0,6.3µM,?,0
COc1ccc(CNC(=O)c2[nH]c(C(F)(F)F)nc2-c2ccccc2)cc1OC,0,0,0,0,0,-57.6
O=C(O)C1(Cc2cccc(Nc3nccs3)n2)CCC(Oc2cccc(Cl)c2F)CC1 (stereo unspecified),-,-,-,-,0,-
CN1CCN(C(=S)SCC(=O)N2CCCc3ccccc32)CC1,0,0,0,0,0,-60.5
O=C(NCc1ccccc1Cl)c1ccc2c(c1)NC(=O)C(CS(=O)(=O)Cc1ccc(F)cc1Cl)N2 (stereo unspecified),47,?,-,0,-,-
Cc1ccc(NC(=O)CN2CCSc3ccc(S(=O)(=O)N4CCCC4)cc32)cc1C,0,?,14µM,0,0,-
CC(C)CN(CC(C)C)S(=O)(=O)c1ccc(C(=O)Nc2sc3c(c2C(N)=O)CCN(C(C)C)C3)cc1,0,0,-,11.2µM,?,-
N=c1n(CCN2CCCC2)c2ccccc2n1CC(O)c1ccco1 (stereo unspecified),0,0,?,0,0,0
COc1ccc(NC(=O)Nc2c[nH]c(=O)[nH]c2=O)c(OC)c1,0,0,0,0,0,-
CCOC(=O)C(=C1Nc2ccccc2N1)n1c(-c2cnccn2)nc2ccccc21,0,-,?,-,0,0
Cc1ccc(S(=O)(=O)NCC(=O)Nc2ccc(C(F)(F)F)cc2)cc1,35.1,?,0,0,0,0
CCc1ccc(C2c3c(-c4ccccc4O)n[nH]c3C(=O)N2Cc2cccnc2)cc1 (stereo unspecified),0,?,-,0,?,-
CCn1nc(C)c(/C=N/NC(=O)CSc2ccccn2)c1C,0,0,0,4.5µM,0,0
CCOC(=O)c1ccc(NC(=O)CCc2c(C)nc3c(c(C)nn3-c3ccccc3)c2C)cc1,0,0,0,0,0,-
Cc1cc2c(cc1S(=O)(=O)NCCc1ccccc1)NC(=O)CO2,0,0,0,0,0,0
CNC(=O)Nc1cc(C(F)(F)F)cc(C(F)(F)F)c1,0,0,-,0,0,0
COc1ccc(C2C=C(c3ccccc3)Nc3nc(NC(=O)/C=C/c4ccc(F)cc4)nn32)cc1 (stereo unspecified),0,0,0,0,0,-
CC(C)C[C@H](NC(=O)c1nc[nH]c1C(=O)NC1CCN(C(=O)OC(C)(C)C)CC1)C(=O)OCc1ccccc1,0,?,?,13µM,?,0
COc1cc(=O)n2c(c1C(=O)NCc1ccco1)CCN(Cc1ccc3ccccc3c1)CC2,-,-,0,-,-,-
CC1=CC(C)(C)Nc2ccc(OC(=O)c3cccnc3)cc21,0,0,?,13µM,?,0
Cc1cc(N2C(=O)CC(N3CCN(C(c4ccccc4)c4ccccc4)CC3)C2=O)no1 (stereo unspecified),0,0,0,0,0,-55
Cc1ccc(OCC(=O)N2CCN(c3nnc(-c4ccc(C)cc4)c4ccccc34)CC2)cc1,0,?,?,0,28µM,0
SMILES,D3 ag,TGFb inhibitor,ATXN viability,HepG2 viability,ATXN2 expr inh,D3 antag
Cc1ccc(-c2nnc(Nc3ccc(CC(N)=O)cc3)c3ccccc23)cc1,0,12.6µM,0,0,0,?
O=C(O)CC(NS(=O)(=O)c1ccc(Br)s1)c1ccccc1 (stereo unspecified),0,0,0,0,0,-
COc1cccc(Cc2nc3ccccc3nc2SCC(=O)N2CCCCC2C)c1 (stereo unspecified),0,11.2µM,?,0,?,-
NS(=O)(=O)c1ccc(CCNCC#Cc2ccccc2)cc1,0,0,0,0,0,0
O=C(N/N=C/c1ccccn1)c1[nH]c2ccc([N+](=O)[O-])cc2c1-c1ccccc1,0,?,?,0,?,-60
Cc1ccc(NC(=O)C(C)N2CCc3ccccc3C2)cc1 (stereo unspecified),0,0,0,0,0,-76
Cc1nn(C(C)C)c(C)c1CN1CCC(C(=O)Nc2cccc(-c3cccc(F)c3)c2)CC1,0,?,0,11µM,0,-53
CCOc1ccc(/C=N/OCC(=O)NC(c2ccccc2)c2ccccc2)cc1,0,22µM,0,0,0,0
COc1ccc(C(=O)N2CC(=O)Nc3ccc(F)cc3C2c2ccc(F)cc2)c(OC)c1 (stereo unspecified),0,0,?,0,0,-
CCN(CC)S(=O)(=O)c1ccc(S(=O)(=O)Nc2ccc(C(=O)N3CCCC3)cc2)cc1,0,0,0,0,0,-56.4
NC(=O)Cn1c(=O)n(CCCCCC(=O)NCc2ccccc2Cl)c(=O)c2sccc21,0,0,-,0,-,-
CCCN1C(C(=O)c2ccccc2)=C(OC(=O)c2ccc(C)cc2)c2ccccc2S1(=O)=O,0,0,-,0,-,-
CCOc1ccc(N(CC(=O)Nc2ccc(C)c(C)c2)S(=O)(=O)c2c(C)noc2C)cc1,0,?,0,0,0,-66
N#Cc1c(-c2ccccc2)nc(-c2ccccc2)[nH]c1=O,0,0,0,0,0,-58
Cc1cc(C)nc(SCC(=O)NC2=NN=C(c3ccc(Br)cc3)CS2)n1,0,0,32µM,0,?,0
C=CCNC(=O)c1cc(-c2ccccc2)sc1N,0,-,-,-,-,0
O=Nc1ccc(/C=C/c2ccnc3ccccc23)cc1,-,0,-,0,-,-
CCOc1cc2c3c(c1)C1(Nc4ccccc4S1)C(=O)N3C(C)(C)CC2C (stereo unspecified),0,13µM,0,0,0,0
CCOC(=O)COc1c(OC)cc(Cl)cc1C1Nc2ccccc2C(=O)N1c1ccc(F)cc1 (stereo unspecified),0,0,?,0,0,0
CCOC(=O)c1cc(-c2csc(-c3ccc(C(C)(C)C)cc3)n2)on1,31.8,0,0,0,0,0
COc1cccc2c1C(=O)c1c(O)c3c(c(O)c1C2=O)C[C@@](O)(C(=O)CO)C[C@H]3O[C@H]1C[C@H](N)[C@H](O)[C@H](C)O1,-,-,-,-,0.27µM,-
Cc1cc(C)n(CC(=O)N/N=C/c2ccc([N+](=O)[O-])s2)n1,0,?,0,0,?,0
CCN(CCCNC(=O)CN1C(=O)COc2ccc(S(=O)(=O)N3CCC(C)CC3)cc21)Cc1ccccc1,0,0,0,0,0,-74
Cc1cccc(C)c1OCC(=O)NCc1nnc(SCC(=O)NC2CCCCC2)n1C,0,0,0,0,0,-72
O=C(NCc1cccnc1)/C(=C\c1ccc(-c2cccc(Cl)c2)o1)S(=O)(=O)c1ccccc1,0,15.8µM,-,0,25.1µM,-50.3
